# Source: PubChem
# In the library only some 2.4% were active in any assay of this set; here they are far more common.
# GLP1R inv ag = acts as inverse agonist at human GLP-1 receptor; AID 624417; HEK293 GLP-1R CRE-luciferase, luminescence, 24 h; GLP-1R form is constitutively active; actives 1.6% (n = 410,000); Potency, µM (doses to about 38.3 µM), for the others: top-dose activity change, negative = inhibition, actives largely listed as inhibitors; further: potency means the concentration at half of the fitted maximal effect; on the % scale 0 is the no-effect control and ±100 the full control effect; nearly all actives have a fitted effect of over 55% in size
#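 qHTS in 1536-well format: reporter HEK293 cells expressing constitutive GLP-1R activity in DMEM + 10% Nu serum, 24 hr with compounds at 37 deg C, luminescence read after 12 min with detection reagent.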
# GLP1R ag = agonists of human GLP-1 receptor | P43220 | HEK293 GLP-1R CRE-luciferase, luminescence, 4-6 h; cells express a hypersensitive GLP-1R form | Potency, µM (top dose mostly 45.6 µM), without a hit: at the highest dose activation, usual class: activators | actives 0.007% (n = 380,000); further: potency means the concentration at half of the fitted maximal effect; % of control where 0% means no effect
# TRHR PAM = allosterically enhances the human TRH receptor | TRHR cells, fluo-8 calcium fluorescence, EC20 TRH enhancement | enhancement, % at 2 µM | actives 0.66% (n = 360,000) | AID 493056; in the data active means enhancement above about 30%; further: 0% is about no effect
# Target sequence (P34981 whole entry, looked up): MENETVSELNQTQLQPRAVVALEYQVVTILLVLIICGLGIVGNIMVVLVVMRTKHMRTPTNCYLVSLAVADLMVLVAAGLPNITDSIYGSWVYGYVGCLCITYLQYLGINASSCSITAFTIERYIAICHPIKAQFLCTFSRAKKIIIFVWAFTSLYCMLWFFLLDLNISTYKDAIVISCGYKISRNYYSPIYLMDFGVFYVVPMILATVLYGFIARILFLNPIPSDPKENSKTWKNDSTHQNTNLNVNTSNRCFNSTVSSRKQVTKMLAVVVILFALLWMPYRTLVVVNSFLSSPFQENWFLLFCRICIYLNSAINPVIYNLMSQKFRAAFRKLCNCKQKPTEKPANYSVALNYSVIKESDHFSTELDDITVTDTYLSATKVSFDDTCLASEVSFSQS
#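 Enhancer read-out: after compound pinning and an initial kinetic agonist-mode read, an EC20 of TRH (10 nM final) was injected and fluo-8 calcium signal (Ex 480/Em 530) followed at 1 s/cycle for 100 cycles in TRHR-expressing cells.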
# PTHR1 ag = PTHR1 (human) receptor agonism; Potency, µM (top dose mostly 115 µM), for the others: top-dose activation, actives largely listed as activators; HEK293 GP2 PTHR1 cells, GloSensor cAMP luminescence, 1 h; actives 0.075% (n = 410,000); AID 743266; Q03431; further: potency means the concentration at half of the fitted maximal effect; nearly all actives have a fitted effect of over 55% in size
#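 HEK-293-derived GP2 cells expressing PTHR1 and a GloSensor cAMP reporter, 3,000/well, plated overnight, given luciferin plus IBMX (each 0.5 mM as added) for 1 h at 37 °C, then compound for 1 h at 37 °C. Luminescence was read after 15 min at room temperature.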
# TRHR agonist = agonists of human TRH receptor. P34981. TRHR cells, calcium flux fluo-8, FDSS agonist mode. activation, % at 2 µM. actives 0.18% (n = 360,000). AID 493084; in the data active means activation above about 30%; further: 0% is about no effect
#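 In this calcium-flux screen, cells bearing human TRHR are dye-loaded with fluo-8, baselined for 10 cycles, then exposed to library compounds; positive kinetic calcium responses during the agonist phase mark hits, with TRH as control.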
# GLP1R cytotox = cytotoxic in the GLP-1 receptor inverse agonist counter-screen; AID 624418; HEK293 cAMP-luciferase reporter cells, luminescence, 24 h; actives 0.13% (n = 410,000); Potency, µM (series often up to 38.3 µM), without a hit: at the top dose activity change, negative = inhibition, hits mostly inhibitors;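 further: loss of luciferase light is scored as toxicity; potency means the concentration at half of the fitted maximal effect; on the % scale 0 is the no-effect control and ±100 the full control effect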
#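 Luminescence readout: signal drop marks cytotoxicity. Plated cells grew 12 h at 37 °C, 5% CO2, received 23 nL compound for 24 h, then got luciferase reagent, read after 12 min at RT.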
# Numbers without * were called inactive; i = inactive; ? = inconclusive; nt = no result shown; [ ] = dose if it differs, or a comment. Unless noted, the call rests on the fitted dose curve; in most records, active means well fitted curve in the direction sought with a large enough effect; inconclusive means small, poorly fitted or top-dose-only effect, or another doubt; inactive means no such curve, though single readings can be large; an effect the other way counts as inactive or inconclusive.
SMILES,GLP1R inv ag,GLP1R ag,TRHR PAM,PTHR1 ag,TRHR agonist,GLP1R cytotox
COc1ccc(C(=O)N/N=C/c2ccccc2OC(=O)c2ccccc2)cc1,10µM*,?,-6,i,0,-4%
COc1ccccc1-c1nc(C#N)c(NCCCn2ccnc2)o1,17%,8%,1,i,0,3%
O=C(NC1CC2CCC(C1)N2Cc1nnnn1Cc1ccco1)NC12CC3CC(CC(C3)C1)C2 (stereo not given),10µM*,-11%,0,-88%,-2,-9%
CCN1CCN(C(=O)CN(c2cccc(Br)c2)S(=O)(=O)c2ccccc2)CC1,0%,0%,2,i,0,-1%
COC(=O)c1cc(C)nc2c1c(=O)nc(SCc1ccccc1Cl)n2C1CC1,0%,nt,-7,-12%,-1,-7%
O=C(O)COc1ccccc1/C=N/NC(=O)c1cc2ccccc2cc1O,-6%,-1%,-2,25µM*,1,-7%
COc1cc(CNC(C)(C)CO)cc(Br)c1OCc1ccc(Cl)cc1Cl,?,-27%,3,i,1,-14%
CC1(C)Cc2c(cnn2-c2ccccc2)C(=O)/C1=N\NC(=O)c1ccccc1,-2%,-2%,-1,-8%,0,12%
CC(C)Cc1nc2oc3c(=O)[nH]cnc3c2c2c1CCC2,32%,14%,1,?,-1,16%
Cn1cnnc1Sc1ccc(C(F)(F)F)cc1[N+](=O)[O-],6.3µM*,1%,6,i,1,1%
Cc1ccc(N2C(=O)C(CN(C)C)C2c2ccccc2)cc1 (stereo not given),11µM*,16%,17,-4%[57.5 µM],1,-6%
COCCCNC(=O)c1cccc(S(=O)(=O)N2CC3(C)CC2CC(C)(C)C3)c1 (stereo not given),-12%,-2%,5,-7%,0,-19%
OCCN(CCO)c1cc2c3ccccc3ccc2c2ccccc12,10µM*,13%,nt,-10%,nt,-3%
OCCC1CN(Cc2nc(-c3ccccc3)cs2)CCN1CCc1ccccc1 (stereo not given),10µM*,9%,1,-10%,1,-29%
COc1cc2ccccc2cc1C(=O)N/N=C/c1ccc2c(c1)OCO2,6.3µM*,11%,-8,i,-1,?
O=C(OCc1cccc([N+](=O)[O-])c1)c1cc2ccccc2oc1=O,3%,4%,-4,i,0,0%
COc1cc([N+](=O)[O-])ccc1NC(=O)NN1CCN(C)CC1,15%,-5%,3,i,1,11%
CCOC(=O)/C(C#N)=c1/s/c(=C2\C=Cc3ccccc3N2CC)c(=O)n1CC,0%,11%,-3,-24%,0,12%
Cc1ccc(NC(=O)CN(C)C(=O)c2ccc(NS(=O)(=O)c3cccc([N+](=O)[O-])c3)cc2)cc1,11%,-1%,nt,-13%,nt,-10%
CCCN(CC(=O)Nc1ccccc1OC)C(=O)c1cc(-c2cccs2)nn1-c1ccccc1,11µM*,4%,-7,-11%,0,10%
Cc1cc(/C=C(\C#N)C(=O)NCc2cccs2)c(C)n1-c1ccccc1F,2.8µM*,7%,-9,-16%[57.5 µM],1,-5%
COc1cc(/C=N/n2nnnc2N)ccc1OCC#N,10%,9%,-5,-15%,1,1%
O=C1CCC2CCCCC2(O)O1 (stereo not given),26%,-3%,33*,-16%[57.5 µM],0,-5%
Cc1nc2ccccc2n1CC(O)Cn1c2ccccc2c2ccccc21 (stereo not given),9%,0%,-4,16µM*,1,11%
C/C(=C\C(=O)c1ccc(Cl)cc1)Nc1ccc(Br)cc1,?,-3%,nt,-9%,nt,-12%
